Results taken from the supplement of paper PMC6555819.

How the values were obtained:
Assay in all cases: PBM binding z-score (relative to random genomic background probes); higher = stronger binding; sequences stand for … in GC…GCGATTGACAGCGTAGAATGAAGG
[1] = system: RARb homodimer (NR concentration 270 nM)
Summary of the method: (§1)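 Probes were double-stranded and carried 34-nt variable regions with direct-repeat seeds, single-nucleotide variants, half-site ablations and random human genomic background sequences, printed on custom Agilent 4×180K protein-binding microarrays. Arrays were incubated 1 h with ligand-free nuclear receptor dimers in PBS pH 7.4, 2% milk, 0.02% Triton X-100, 1 mM DTT, 0.2 mg/mL BSA and 0.4 mg/ml salmon testes DNA. Antibodies against each partner (one per run) detected binding, and scanned fluorescence was regression-normalized. Binding z-scores use the random background probes as reference.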

[2] = system: RARg:RXRa (NR concentration 270 nM, RXRa partner concentration 90 nM)
Summary of the method: as §1

[3] = system: RARg homodimer (NR concentration 270 nM)
Summary of the method: as §1

[4] = system: RXRa DBDmut IVT, anti-RXR (DBD mutation: RXRa K156A/R161A, NR concentration 90 nM)
Summary of the method: as §1

[5] = system: RXRa homodimer (NR concentration 180 nM)
Summary of the method: as §1

[6] = system: THRa:RXRa (NR concentration 90 nM, RXRa partner concentration 90 nM)
Summary of the method: as §1

[7] = system: THRa homodimer (NR concentration 90 nM)
Summary of the method: as §1

[8] = system: VDR homodimer (NR concentration 270 nM)
Summary of the method: as §1

| Sequence | PBM binding z-score [1] | PBM binding z-score [2] | PBM binding z-score [3] | PBM binding z-score [4] | PBM binding z-score [5] | PBM binding z-score [6] | PBM binding z-score [7] | PBM binding z-score [8] |
| --- | --- | --- | --- | --- | --- | --- | --- | --- |
| GCAGACAGGTGAAACGCAGCTAACTCAGGGTGGC | -0.474 | -0.209 | -0.0146 | -0.543 | -0.0388 | -0.192 | -0.872 | -1.11 |
| TATACAGCGTCAAAGGCCAGAGTACGAATGTCGA | 0.415 | 0.284 | 0.525 | -1.06 | 0.258 | -0.433 | -1.11 | -0.0431 |
| CCTATTGGGCCATTCAGAGGTCATTGATCATATG | 4.13 | 4.69 | 3.34 | 1.48 | 3.41 | 3.37 | 1.54 | 3.79 |
| ACTAGCAGGCCAAGGGCCACTCAAGATTAGTCCG | 0.598 | 0.143 | 0.443 | -0.506 | 0.0111 | -0.212 | -0.921 | -0.964 |
| CCAGACAGGTGAAAGGTAACCCAGTCTGGTACGC | 0.747 | 1.35 | 0.881 | -0.455 | 1.83 | 0.935 | -0.0283 | -0.223 |
| AGAACGAGGGCACGCTTAGTTGATAGCAGAGTAG | 1.38 | 1.76 | 2.33 | 2.1 | 1.42 | 1.94 | 0.257 | 0.561 |
| CCTACTGGGCCAAAGGTCACTGATTCCAATGCTC | 4.91 | 6.24 | 5.46 | 0.634 | 7.03 | 3.42 | 1.29 | 1.88 |
| CGTCCAAGGTCAAGGTCATTGAAAGAGACTCGAA | 5.3 | 7.02 | 7.64 | 3.89 | 7.4 | 4.39 | 3.82 | 5.11 |
| CCGACTGGGGCATAAGGCTACCATAAGCCAGCCC | 0.172 | -0.0263 | 0.171 | -0.797 | -0.16 | -0.225 | -0.406 | -0.345 |
| TCATATAGGTAATACAGGAGAAAGTCGGCATCTA | -0.136 | 0.519 | 0.598 | 1.48 | 0.686 | 0.0311 | 0.0486 | 0.233 |
| CCTGCTAGATCAATGGTCAGCTAAAGCAGCTCGC | -0.343 | -0.647 | -0.492 | 0.00874 | -0.596 | -0.908 | -1.01 | -0.711 |
| ATCGAAAGGTCGACGAGGTGAGTATTCACCGTTT | 3.13 | 4.29 | 4.32 | 1.13 | 4.63 | 3.65 | 0.672 | 0.806 |
| CCGACTGGGGCAGAAAGGTTACCATACCATCCGG | 1.96 | 1.73 | 1.25 | -0.648 | 1.61 | 0.85 | -0.396 | -0.314 |
| ACTCGGAGGACTAAGGTCAGAGCTACGCCAGTGA | 3.15 | 2.89 | 2.54 | 0.168 | 2.34 | 3.35 | 2.6 | 0.805 |
| TGTCAAAGTTCAAAGGTAACATAAGTATCCACAC | 3.83 | 6.56 | 6.03 | 4.43 | 6.86 | 3.53 | 0.27 | 4.17 |
| ATCGAAAGGTCGTGGGGTGAGTATACAGAAAGGC | 3.6 | 5.2 | 4.44 | 2.07 | 6.17 | 3.62 | 2.02 | 2.16 |
| ATCGAAACGTCGAAGGTGAGTATACCCACCCGAA | -0.0717 | 0.382 | 0.461 | -1.07 | 0.361 | 0.0237 | -0.567 | -0.497 |
| CCTATTAGTTGATCATAAGGGCAACCGAAGCTCG | 1.43 | 0.898 | 0.868 | 0.845 | 0.308 | 1.69 | 1.05 | 1.1 |
| GCTATTAGTTGGAAGGGCAACCGAATGATTCTCG | 0.941 | 0.317 | 0.522 | 0.581 | 0.0792 | -0.126 | -0.242 | -0.28 |
| GTAACGAGGGCATTCGAGTTGATAGCATGGCGAT | 0.944 | 1.34 | 1.45 | 2.91 | 0.914 | 3.18 | -0.244 | 3.97 |
| CCTAACAGGCCAATCTGGGTCACTCAAGGCTTGA | 2.38 | 1.47 | 1.75 | 0.498 | 0.758 | 3.85 | 0.717 | 0.191 |
| CCTTACTGGTCAAGGTTATAGCACGGGTGGTACG | 1.78 | 1.43 | 1.55 | -0.171 | 1.37 | 1.52 | 1.09 | 0.749 |
| ATATGTAGGTTAAGGGGCATTCAGGTTGGTTCGC | 2.06 | 1.58 | 1.19 | 1.17 | 1.85 | 1.82 | 1.46 | 2.03 |
| GCGACTGGGGGAAAGCAGGTTACCATAAGGTTGG | 0.976 | 0.585 | 0.39 | 0.147 | 0.696 | 2.25 | 0.613 | 0.229 |
| CGAACGAGGGGATGAGTTGATAGCAAATGCCGAT | -0.429 | -0.0531 | 0.201 | 0.534 | 0.0402 | -0.246 | -0.206 | 0.579 |
| CGTCCATGGTCATAGGAGGTCAGTGAAGACAGAT | 3.47 | 2.87 | 2.8 | 0.0145 | 2.18 | 3.83 | 0.621 | 1.16 |
| AGTCAAAGTTCACTAGGTAATGTAAGATTCAGCT | 3.71 | 4.84 | 5.6 | 4.39 | 3.73 | 1.91 | -0.139 | 3.81 |
| CCAGACAGGTGAGAAGGTAGCTCAGCCTCGATTA | 0.12 | 0.0158 | -0.00904 | -0.104 | -0.128 | -0.29 | -0.679 | -0.24 |
